Over roughly 13,000 compounds, “IFI” has its median near 4; the highest 2% begin near 17. The entries come from a sample that favours the highest values as a whole.

The experiment is described as follows: GSK_TCMDC: Inhibition Frequency Index (IFI). The number of non-kinase HTS assays where a compound showed > 50 % inhibition, expressed as a percentage of the number of such assays in which the compound was tested. The format is functional.
On to `CN(C)CCN(C)Cc1ccc(-c2ccc3c(Nc4ccc(F)cc4Cl)ccnc3c2)o1`, for which the IFI is 9.86%.
`CS(=O)(=O)NCCCNCc1ccc(-c2ccc(-c3nc4cc(F)ccc4[nH]3)cc2)cc1` displayed an IFI of 5.94%.
`O=C(/C=C/c1ccc(C(F)(F)F)cc1)NCCCCCN1CCN(C(=O)Nc2ccc(Cl)c(Cl)c2)CC1` had an IFI of 13.7%.
Turning to `CCC(C)c1ccc(Nc2nc(C)cc(N(CC)CCCN3CCCCC3)n2)cc1` (stereo not drawn), the IFI was 19.5%.
`CC(Sc1nnc(-c2cccs2)[nH]1)C(=O)c1c[nH]c2ccccc12` (stereo not drawn): the IFI turned out to be 1.92%.
`Cc1ccc(Nc2nccc(NCC(O)c3ccc(C(F)(F)F)cc3)n2)cc1` (stereo not drawn): the IFI is 9.18%.
As for `OCC1CCN(Cc2cccc(-c3ccc(-c4nc5cc(C(F)(F)F)ccc5[nH]4)s3)c2)CC1`, the figure is 2%.
For `COc1ccc(-c2cccc(NC(=O)c3cccc(Cl)c3)c2)cc1CN1CCNCC1`, the IFI is 6.93%.
Turning to `Cc1cc(N[C@@H](Cc2ccccc2)C(=O)Nc2ccccc2)nc(NCC2CCCCC2)n1`, the IFI turned out to be 11.6%.
The result for `Cc1nn(CC(C)C)c2sc(C(=O)Nc3nc(-c4ccccn4)cs3)cc12` reads 10%; that for `Fc1ccc2[nH]c(-c3ccc(-c4cccc(CN5CCN(c6ccncc6)CC5)c4)cc3)nc2c1`, 18.1%.
The result for `Oc1ccc2ccccc2c1C=NNc1nc(=Nc2ccccc2)nc(N2CCOCC2)[nH]1` reads 3.68%; that for `CC(C)N1CCN(C(CN2CCN(CCCOc3ccc(-c4ccccc4)cc3)CC2)c2ccc(F)cc2)CC1` (stereo not drawn), 20.3%.
The result for `NCc1cccc(-c2ccc3ccnc(N)c3c2)c1` reads 2.86%; that for `CCCCCOc1ccc(C(O)C(CCC(CN2CCCCCC2)C(O)c2ccc(OCCCCC)cc2)CN2CCCCCC2)cc1` (stereo not drawn), 12.9%; that for `COc1ccc2nccc([C@@H](O)CN3CCC(NCCOc4ccc(F)cc4F)CC3)c2c1`, 1.59%.
The compound `CC(CNC(=N)c1cccc(C(=N)NCC(C)Oc2cccc(C3CCCCC3)c2)n1)Oc1cccc(C2CCCCC2)c1` (stereo not drawn) showed an IFI of 17.7%.
The result for `OCC1CCN(Cc2cccc(-c3cccc(-c4nc5cc(C(F)(F)F)ccc5[nH]4)c3)c2)CC1` reads 5.83%.
The result for `CN(C)c1ccc(CN2CCC(NC(=O)c3ccc(-c4cccc(C(F)(F)F)c4)s3)CC2)cc1` reads 17.2%.
As for `COc1ccc(CCNCCCCCCNCCc2cccc([N+](=O)[O-])c2)cc1OC`, the figure is 0%.
`OC(CNc1ccnc(Nc2ccc(Cl)cc2)n1)c1cccc(C(F)(F)F)c1` (stereo not drawn): the IFI was 16.3%.
`O=C(NC1CCN(Cc2cccc(C(F)(F)F)c2)CC1)c1ccc(-c2cccc(C(F)(F)F)c2)s1` yielded an IFI of 12.7%.
As for `COc1cccc(-c2ccc3ccnc(N)c3c2)c1`, the figure is 7.87%; as for `Fc1ccc2[nH]c(-c3cccc(-c4ccc(CN5CCN(c6ccncc6)CC5)cc4)c3)nc2c1`, 5.63%; as for `Cc1ccc(F)cc1-c1cc(N2CCCN(C(=O)c3ccc(Br)o3)CC2)ncn1`, 0%.
On to `CC(C)Cc1cn(-c2nc(-c3nc4ccccc4[nH]3)cs2)c2ccncc12`, for which the IFI turned out to be 4.94%.
For the compound `O=C(Nc1ccc(C(F)(F)F)cc1)c1ccc(S(=O)(=O)NC2CCN(CC3CCCCC3)CC2)cc1`, the IFI is 2.41%.
As to `CC(C)N1CCN(C(CN2CCN(CCCOc3ccccc3-c3ccccc3)CC2)c2ccc(F)cc2)CC1` (stereo not drawn), the IFI came to 13.5%.
Compound `O=C1Nc2cccc3c2C1(CCCCN1CCC(c2c(-c4ccc(F)cc4)[nH]c4ccccc24)CC1)CCC3` (stereo not drawn) showed an IFI of 7.91%.
`C[C@H](Cc1ccc(C[C@@H](C)NCC(O)c2cc(Cl)c(N)c(Cl)c2)cc1)NCC(O)c1cc(Cl)c(N)c(Cl)c1` (stereo partly drawn) had an IFI of 9.35%.
The result for `CCN(CC)/C(=N/C(=N)NCc1ccc(Cl)cc1)NCCCCCCN/C(=N\C(=N)NCc1ccc(Cl)cc1)N(CC)CC` reads 15.1%; that for `CN1CCN(CCNc2c3ccccc3nc3c2ccc2ccccc23)CC1`, 6.99%; that for `COc1ccc2c(NN=Cc3ccccc3F)ccnc2c1`, 3.52%.
As for `C=CCOC(=O)N1CCC(CNCc2cccc(-c3ccc(-c4nc5ccccc5[nH]4)s3)c2)C1` (stereo not drawn), the figure is 6.73%; as for `COc1cc2nc(NCc3nc4ccccc4[nH]3)nc(N)c2cc1OC`, 0%.
`CCNC(=O)Nc1ccc(N(C)c2ccnc(NC3CC3)n2)cc1`: the IFI was determined as 2.97%.
The result for `C=CCNC(CCCCC)c1ccc(OCCOc2ccc(C(CCCCC)NCC=C)cc2)cc1` (stereo not drawn) reads 18.3%.
As for `O=C(O)c1cccnc1Sc1ccc(Cl)cc1`, the figure is 0%; as for `CN1CCN(CCc2ccc3nc(-c4csc(Cc5cc(Cl)ccc5OCc5ccccc5)n4)[nH]c3c2)CC1`, 10.2%; as for `c1ccc(CCNc2ncnc3c2[nH]c2ccccc23)cc1`, 23.9%.
Compound `CCC(CC)CN1C(=O)C(c2ccccc2)(c2ccccc2)N=C1N` gave an IFI of 3.7%.
The result for `CCN(CC)CCOc1ccc(N(Cc2ccc(C(C)(C)C)cc2)C(=O)c2ccc(Cc3ccccc3)cc2)cc1OC` reads 5.84%.
Compound `Nc1cccc(CNCc2cccc(-c3ccc(-c4nc5ccccc5[nH]4)cc3)c2)c1` showed an IFI of 3.81%.
As for `COc1ccc(N(c2nc(-c3cc(Cl)ccc3Cl)cs2)C2CCNC2)cc1` (stereo not drawn), the figure is 20%; as for `CC(C)COc1ccc(Cl)cc1Cc1ccc(-c2nc3cnc4ccccc4c3[nH]2)o1`, 7.23%.
Compound `C[C@H](Cc1ccc(OCCCOc2ccc(C[C@@H](C)NC[C@H](O)c3cccc(Cl)c3)cc2)cc1)NC[C@H](O)c1cccc(Cl)c1` came in with an IFI of 13.1%.
`Cc1[nH]c(C)c(-c2ccc(-c3ccc(Cl)cc3)nc2)c(=O)c1Cl`: the IFI worked out at 0.92%.
The result for `O=C(/C=C/c1ccc(C(F)(F)F)cc1)NCCCCCN1CCCN(C(=O)Nc2ccc(Cl)c(Cl)c2)CC1` reads 20.4%; that for `CN(C)CCCNc1ncnc2c1[nH]c1ccc(F)cc12`, 2.14%; that for `Cc1cc(N)c2cc(NC(=O)c3cc4ccccc4s3)ccc2n1`, 6.12%.
`O=[N+]([O-])c1ccc(/C=N/O)nc1` returned an IFI of 23.4%.
The result for `Cc1cc(=O)c(-c2ccc(Oc3cccc(OC(F)(F)F)c3)cc2)c(C)[nH]1` reads 3.76%; that for `CCCCCC(NCCCC)c1ccc(OCCOc2ccc(C(CCCCC)NCCCC)cc2)cc1` (stereo not drawn), 16.3%.
The result for `CC(C)(C)c1ccc(CN2CCC(NC(=O)c3ccc(-c4cccc(C(F)(F)F)c4)s3)CC2)cc1` reads 13%; that for `O=[N+]([O-])c1ccc(N/C(=N\c2ccccc2Br)NC2CCCc3ccccc32)c(O)c1` (stereo not drawn), 4.17%; that for `COc1ccc2ccccc2c1CCCCN1CCN(CC(c2ccc(F)cc2)N2CCC2)CC1` (stereo not drawn), 18.4%.
The compound `N=C(NCc1ccc(O)cc1)Nc1nc(-c2ccc(OCCCn3ccnc3)cc2)cs1` returned an IFI of 6.47%.
For `Cc1cc(-c2cc(Cl)ccc2Cl)no1`, the IFI is 0%.

Values taken from ChEMBL document CHEMBL1157539, “Thousands of chemical starting points for antimalarial lead identification” (Nature, 2010).
